In the supplement of paper PMC6555819:

Tests used:
Assay in all cases: PBM binding z-score (relative to random genomic background probes); higher = stronger binding; sequences stand for … in GC…GCGATTGACAGCGTAGAATGAAGG
[1] = system: RARb homodimer (NR concentration 270 nM)
How it was run: (§1)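 Regression normalization was applied to scanned fluorescence from custom Agilent 4×180K protein-binding microarrays. Before scanning, arrays were incubated 1 h with ligand-free nuclear receptor dimers, and binding was detected with antibodies against each partner (one per run). Binding z-scores use the random background probes as reference.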

[2] = system: RARg:RXRa (NR concentration 270 nM, RXRa partner concentration 90 nM)
How it was run: as §1

[3] = system: RARg homodimer (NR concentration 270 nM)
How it was run: as §1

[4] = system: RXRa DBDmut IVT, anti-RXR (DBD mutation: RXRa K156A/R161A, NR concentration 90 nM)
How it was run: as §1

[5] = system: RXRa homodimer (NR concentration 180 nM)
How it was run: as §1

[6] = system: THRa:RXRa (NR concentration 90 nM, RXRa partner concentration 90 nM)
How it was run: as §1

[7] = system: THRa homodimer (NR concentration 90 nM)
How it was run: as §1

[8] = system: VDR:RXRa (NR concentration 270 nM, RXRa partner concentration 90 nM)
How it was run: as §1

[9] = system: VDR homodimer (NR concentration 270 nM)
How it was run: as §1

Sequence	PBM binding z-score [1]	PBM binding z-score [2]	PBM binding z-score [3]	PBM binding z-score [4]	PBM binding z-score [5]	PBM binding z-score [6]	PBM binding z-score [7]	PBM binding z-score [8]	PBM binding z-score [9]
CGTCCAAGGTCAATGCTAGGTCGGTGAAAGCATT	4.24	6.11	6.15	3.31	4.83	3.79	1.98	4.11	2.04
GCTGCTAGGTCTGGTTGGTCAGCTAACGGGTACG	0.178	-0.569	-0.564	-0.198	-0.753	-0.722	-0.243	-0.816	-0.214
CGTCCACGGTCATAGGAGGTCAGTGAAGACAGAT	3.91	3.21	3.97	0.535	2.05	4.28	0.603	3.27	1.18
TTACCAAGTTGAAGGTCGTTGATCCCTCTGTAGA	1.15	0.339	0.342	1.07	1.2	1.26	0.0178	1.13	1.49
ATAGGTAGGTTAGCTGGGGTCATTCAGACTAGGC	4.09	4.35	3.5	2.2	5.46	5.2	3.51	6.28	5.44
AGAACGAGGGCAATGAGTTGATAACACGGGTGGC	0.742	1.31	1.53	1.96	0.961	1.04	-0.289	5.15	3.3
AATACAGGGTCATCGTAGGCCAGTGTACGCACAG	3.7	5.65	5.19	3.59	6.76	4.57	1.49	5.18	2.98
TAGCTTAGGTCATGCGGGCCAGTATAGTGTCGGC	3.21	3.97	4.75	1.31	2.97	3.6	2.34	3.13	0.954
CATACTAGGTCACAGAGGTCAAAGTCCGTGCGTA	5.73	7.31	7.56	3.27	7.91	4.72	3.18	7.98	6.84
AGTAAAAGTTCAGGACGAGGTAACGTAAAGCACG	2.91	4.29	4.25	2.76	2.3	3.78	2.01	2.66	1.89
CGAACTAGGTCTGAACAGGACAGTGAAGGATGAT	0.0456	0.195	0.136	-0.233	0.134	0.536	-0.761	-0.557	-0.4
CCGTACGGGTCACGAGGTTATAGCACGACGAGCG	4.11	6.39	5.81	1.55	7.62	3.75	0.803	5.23	1.75
CCAGCCAGGTGAAAGGTAACTCAGTCTGGTACGC	0.43	0.724	0.203	-0.519	1.37	1.55	0.326	0.288	-0.192
ATCTATAGGTAAGACTCAGTTCAGTGAAGAACGC	0.556	0.524	0.517	0.507	0.24	0.633	0.24	0.866	1.36
TCTTGTAGGTCAAGCAGGTTAAGAAAGCCTGAGT	3.48	4.8	5.5	1.7	4.02	3.08	0.641	5.16	1.49
CCTACTGGGCCAGGAAAGGTCATTGATTCAGTGA	4.32	4.28	3.54	-0.114	4.36	3.44	0.626	3.53	1.99
TAGCCTAGGTCATTCAGGGGCCAGTTTAGAAAGC	3.42	5.71	4.11	1.65	2.56	3.67	0.971	3.16	1.28
TCTTGTAGATCAGCAGGTTAAGGAAGCTGGCCAA	0.142	0.132	-0.17	0.474	0.329	0.266	-0.666	0.37	-0.598
TCTTGAAGATCAATAGAGGTTAAGAAAGTGCGCT	1.17	0.73	0.205	0.671	1.49	2.53	-0.674	1.92	-0.178
TATACAGGGTCAAAGGCCAGCGTACGAATGTCGA	3.48	5.75	4.83	2.96	7.31	3.54	0.731	4.73	2.16
CCAGACAGGTGAGAAGGTAAATCAGCCTCGATTA	0.187	0.461	0.353	-0.268	0.202	0.113	-0.24	-0.13	-0.437
TCATACAGGTAAAAGGTGAAAGTCGGTGTGGTAA	2.02	2.07	1.09	1.58	3.18	1.81	0.619	1.64	0.324
TCTGCTAGGTCAGTTGATCAGCTAACGAGCTGCC	2.08	2.57	3.41	0.576	0.945	1.28	0.115	0.135	-0.722
AGACTGAGGTTAAGATCAGGGAAACAGAATACAT	0.774	2.09	1.38	0.593	2.21	2.35	0.489	0.967	0.3
CTCGAAAGGTCGTTCTCAGGTGAGTATACCAAAC	2.86	5.28	3.33	3.44	4.39	4.46	1.46	3.95	2.59
ACAGACAGGTGACGAAGGTAACTCAGGCTATCAT	0.451	0.549	0.697	-0.564	0.578	1.03	0.0235	0.352	-0.374

Sequence	PBM binding z-score [1]	PBM binding z-score [2]	PBM binding z-score [3]	PBM binding z-score [4]	PBM binding z-score [5]	PBM binding z-score [6]	PBM binding z-score [7]	PBM binding z-score [8]	PBM binding z-score [9]
TCTAGTTGATCACGGAGGTCACACACGACGGGTA	3.89	4.17	3.92	0.917	4.56	3.52	2.48	3.99	2.18
AGAACGAGGGCAATAAGTTGATAGCACGGGTGGC	1.11	1.23	1.56	1.9	0.767	0.873	-0.185	–	2.26
ATATGTAGGTTATCGGGTCATTAAGTTTGCGCAT	3.05	3.13	2.3	1.7	3.23	3.25	2.55	6.04	4.46
CCTCGGAGGACAACAGTAGGTCAGAGCTGCCAGA	2.54	1.94	2.24	0.271	0.593	1.67	0.256	0.152	-0.109
GCTGCTAGGTCAACAGATGGTCAGCTAAAGCTCG	2.83	4.81	4.85	1.22	2.42	2.56	0.465	1.11	0.00157
GCATATAGGTAATATAAGGTGAAAGTCCGATTGT	0.859	0.463	0.731	0.683	1.07	4.5	2.32	0.397	0.0802
ACAGACAGTTGAGTGAAGGTAACTCAGCTGGACG	-0.475	0.0376	0.211	-0.165	0.132	0.662	-0.514	-0.356	-0.463
CCTAGCAGGCCAATCTGGGTCATTCAAGGCTTGA	2.03	0.777	0.991	0.224	0.619	3.73	0.0402	1.06	0.585
TTTCCAAGGTGAGCTGAGGTCGTTGATCCAACTC	1.73	1.51	1.2	0.414	1.59	4.61	2.71	4.12	2.61
TATTGTAGATCAACAGGAGGTTAAGAAAGATCGA	0.682	1	0.791	-0.715	0.924	1.23	-0.471	0.587	0.107
TCATAGAGGTAAAAGGTGAAAGTCGGTGTGGTAA	1.72	2.5	0.912	1.01	4	1.97	-0.0823	1.48	-0.219
CGAACTAGGTCATGGACAGGACAGTGAATAGTAA	2.93	5.08	4.95	1.42	3.41	3.13	0.909	2.3	0.49
GCGACTGGGGCATCAGCAGGTTAGCATAACTTAA	0.258	0.506	0.0514	-0.821	0.0592	0.204	-0.74	-0.526	-0.612
CGAACTCGGTCATCCAGGACAGTGAATACATTGA	1.59	2.22	2.83	0.985	0.784	2.12	0.998	2.61	1.15
CCTACTAGGCCATCAGGTCATTGATATCAACGTT	3.07	2.45	2.56	1.43	1.71	3.32	3.28	2.26	2.51
CAAACTAGGCCACCGGAAGGTCAAAGTCCGCATG	4.21	4.82	4.07	0.796	4.1	2.93	1.18	3.2	2.29
TAAGACAGGTGAAGGTAACTCAGGTACGCAGTCG	0.812	0.869	0.994	-0.391	0.793	1.48	0.449	0.46	0.487
CGTCCAACGTCAATGCTAGGTCAGTGAAAGCATT	2.01	1.36	1.14	0.107	0.267	1.6	0.388	0.103	-0.0849
TCTGCTAGGTCAGTTTGTCAGCTAACGAGCTGCC	1.74	1.84	2.44	0.8	0.666	0.996	0.0715	0.205	-0.975
TTATCAAGGTGAGCTGAGGTCGTTGATCCAACTC	1.62	1.33	1.07	0.397	1.59	4.64	2.47	3.93	2.33
CATACTGGGCCAAAAAGGTCATTGATGCCGATAA	4.48	4.89	4.82	1.25	5.11	3.14	0.641	–	3.14
CCTAGATGGTCAAGGTCACACACGCTATAGGTAC	4.55	4.69	4.96	2.04	4.74	4.1	3.84	4.15	3.61
CCTACTGGGCTAAAGGTCATTGATTCCAATGCTC	4.22	4.96	4.27	1.17	5.21	3.15	0.533	–	2.18
TCTTGTAGATCAAGCAGGCTAAGAAAGCCTGAGT	-0.885	-0.605	-0.521	0.402	-0.67	-0.805	-0.733	-0.214	-0.349
ACTGACAGGTGAGTGAAGGTAACTCAGCTGGACG	0.153	0.285	0.606	-0.285	0.3	1.74	-0.42	-0.322	-0.23
TAGCCAAGGTCATGGGCCAGTATACCACGCGAAC	4.04	6.18	6.1	1.93	6.11	3.89	2.68	4.51	2.65
